nsP2pro inh = blocks chikungunya virus nsP2 protease peptide cleavage; Potency, µM (highest dose often 24.9 µM), for the others: top-dose activity change, negative = inhibition, most hits filed as inhibitors; 31,000 compounds, 1.1% hits; FRET peptide cleavage, nsP2pro, fluorescence 1 h; further: nearly all actives have a fitted effect of over 60% in size
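Purified recombinant nsP2pro (150 nM final) in 10 mM Tris-HCl pH 8.0 with 0.01% Tween 20 was preincubated 15 min at room temperature with compound (7 concentrations, up to 25 uM). FRET peptide 2 substrate (2.5 uM final) was then added; fluorescence was read after 1 h.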
CHIKV nsP2 cell = cell-based CHIKV nsP2 protease inhibition, secondary. shares compounds with nsP2pro inh. cell-based CHIKV nsP2 protease reporter assay. Potency, µM (highest dose often 51.1 µM), for the others: at the highest dose activity change, negative = inhibition, usual class: inhibitors. 450 compounds, 10% hits. AID 1964100; further: nearly all actives have a fitted effect of over 70% in size
NSP2 full ctr = full-length CHIKV NSP2 protease inhibition, selectivity | Potency, µM (highest dose often 50.7 µM), for inactives: at the top dose activity change, negative = inhibition, actives largely listed as inhibitors | Full-length CHIKV NSP2 protease enzymatic counterscreen | 410 compounds, 39% hits | shares compounds with nsP2pro inh; further: nearly all actives have a fitted effect of over 65% in size
Furin counterscr = inhibits human furin in a CHIKV nsP2 protease selectivity counterscreen. shares compounds with nsP2pro inh. Recombinant human furin enzymatic counterscreen, fluorogenic substrate. Potency, µM (doses to about 50.6 µM), for inactives: at the top dose activity change, negative = inhibition, usual class: inhibitors. 410 compounds, 6% hits. AID 1964102
nsP2 NS23 pep = selectivity test for CHIKV nsP2 protease inhibitors: endogenous NS2/3 peptide; shares compounds with nsP2pro inh; Purified CHIKV nsP2 protease, endogenous NS2/3 peptide cleavage; Potency, µM (doses to about 51 µM), for inactives: at the highest dose activity change, negative = inhibition, hits mostly inhibitors; 410 compounds, 34% hits; further: nearly all actives have a fitted effect of over 55% in size
Papain cs = selectivity counter-screen for CHIKV nsP2 protease inhibitors: papain; shares compounds with nsP2pro inh; Potency, µM (highest dose often 51 µM), for inactives: at the top dose activity change, negative = inhibition, usual class: inhibitors; purified papain protease activity, enzymatic inhibition; 410 compounds, 5% hits
nsP2pro conf qHTS = CHIKV nsP2 protease inhibition, confirmatory qHTS. shares compounds with nsP2pro inh. CHIKV nsP2 protease enzymatic activity, qHTS. Potency, µM (titrated, usually from 25.5 µM), without a hit: top-dose activity change, negative = inhibition, hits mostly inhibitors. 410 compounds, 43% hits. AID 1964105; further: nearly all actives have a fitted effect of over 75% in size
HCV NS3 counter = inhibits HCV NS3/4A protease in an nsP2pro selectivity counterscreen; AID 1964106; HCV NS3/4A protease biochemical counterscreen; Potency, µM (top dose mostly 50.9 µM), usual class: inhibitors; shares compounds with nsP2pro inh; 410 compounds, 20% hits; further: nearly all actives have a fitted effect of over 55% in size
* hit, by the source's call; i = inactive; ? = inconclusive; ! = not active in a repeat; [ ] = remark or other dose. The entries come from a sample that favours hits as a whole. The call rests on the fitted dose curve. On the % scale 0 is the no-effect control and ±100 the full control effect; potency means the concentration at half of the fitted maximal effect.

SMILES | nsP2pro inh | others
CCCCC[C@H](O)/C=C/[C@@H]1[C@@H](C/C=C/CCCC(=O)O)[C@@H](O)C[C@H]1O | 10%
COC(=O)c1c(NC(=O)/C(C#N)=C/c2ccc(OC)cc2)sc2c1C(C(=O)OC)CC2 (stereo not drawn) | -8%
CCN1CCC(=C2c3ccccc3CCc3ccccc32)C1C (stereo not drawn) | -12%
N#C/C(=C1\Nc2ccccc2S1)c1ccnc(NCCc2cccnc2)n1 | 79%
CC(=O)Nc1sc2c(c1-c1nc3ccccc3s1)CCN(C1COC1)C2 | -16%
O=C(Nc1nc2c(s1)CCCCCC2)Nc1ccc(F)cc1F | -13%
Cc1cnc(C2CCOCC2)n1CC1CCN(C(=O)c2cccnc2)CC1 | -4%
Cn1nnnc1Sc1ncnc2scc(-c3cccc(Br)c3)c12 | 4%
COc1ccc(C=CC(=O)O)cc1 | -12%
CC1(C)S[C@@H]2[C@H](N)C(=O)N2[C@@H]1C(=O)O | 1%[2.68 µM]
CCCSS/C(CCO)=C(\C)N(C=O)Cc1cnc(C)nc1N | 8.8µM* | CHIKV nsP2 cell=-21%;NSP2 full ctr=16µM*;Furin counterscr=-1%;nsP2 NS23 pep=?;Papain cs=-6%;nsP2pro conf qHTS=8µM*;HCV NS3 counter=i
CC1=C(c2ccc(C)c(C)c2)S(=O)(=O)N=C1N1CCC(C(=O)NCc2ccc(Cl)cc2)CC1 | -4%
Cc1cccc(N2CCN(S(=O)(=O)c3ccc(F)c(C(=O)Nc4cccc(Cl)c4C)c3)CC2C)c1 (stereo not drawn) | -6%
COc1ccc(NS(=O)(=O)c2ccc(N)cc2)nn1 | -4%
CCOC(=O)N1CCN(Cc2nc3cc(NC(=O)c4cccc(C)c4)ccc3n2C(C)C)CC1 | 2%
COC(=O)OCOc1c2n(ccc1=O)N([C@@H]1c3ccccc3SCc3c1ccc(F)c3F)[C@@H]1COCCN1C2=O | -6%
COCCn1c(C)cc(O)c(C(c2ccccc2OC)N2CCN(c3ccccc3)CC2)c1=O (stereo not drawn) | ? | CHIKV nsP2 cell=3%
O=C(O)CSc1nnc(Br)n1-c1ccc(C2CC2)c2ccccc12 | 1%
Cc1ccc(-c2ccc(=O)n(CC(=O)NCCc3ncc[nH]3)n2)cc1 | i
CS(=O)(=O)c1ncc(Cl)c(C(=O)N(Cc2ccc(Cl)cc2)Cc2ccco2)n1 | 4.8µM* | CHIKV nsP2 cell=2.6µM*;NSP2 full ctr=?;Furin counterscr=-6%;nsP2 NS23 pep=4.1µM*;Papain cs=2%;nsP2pro conf qHTS=2.2µM*;HCV NS3 counter=i
Cc1ccc(S(=O)(=O)Nc2cnccc2C(=O)Nc2nc(-c3ccc(Cl)c(Cl)c3)cs2)cc1 | i
COc1ccccc1NC(=O)C1=C(C)Nc2ncnn2C1c1ccccc1C(=O)O (stereo not drawn) | -15%
Fc1cccc(CSc2nc3ncc(Br)cc3[nH]2)c1 | i
COc1ccc(CC(=O)Nc2nc(-c3ccc4c(c3)CCN4C(=O)c3ccccc3C)c(C)s2)cc1 | -9%
Nc1nc(C2CC(N)C2)cc(N2CCCN(Cc3cccs3)CC2)n1 (stereo not drawn) | -1%
SMILES | nsP2pro inh | others
Cc1cc(C)cc(-c2ccc(CN3CCCC(N[S+](=O)([O-])c4cccs4)C3)cc2)c1 (stereo not drawn) | -3%
C=CCN1C[C@H](C(=O)N(CCCN(C)C)C(=O)NCC)C[C@@H]2c3cccc4[nH]cc(c34)C[C@H]21 | ? | CHIKV nsP2 cell=7%;NSP2 full ctr=-8%;Furin counterscr=-2%;nsP2 NS23 pep=-8%;Papain cs=-8%;nsP2pro conf qHTS=29%;HCV NS3 counter=i
CC[C@H]1[C@@H](O)[C@@H]2[C@H](CC[C@]3(C)[C@@H]([C@H](C)CCC(=O)O)CC[C@@H]23)[C@@]2(C)CC[C@@H](O)C[C@@H]12 | 0%
O=C(c1ccc(CN2C(=O)NC3(CCOCC3)C2=O)cc1)N1CCc2ccccc2C1 | 1%
O=C(N[C@H]1CCS[C@H]2CCC[C@@H](C(=O)O)N2C1=O)[C@@H](S)Cc1ccccc1 | -25%
CCOc1ccc(-c2nc(CNC(=O)Nc3ccccc3)c(C)o2)cc1 | -18%
OC1(CN2CCCCC2)CCN(Cc2cnn(-c3ccccc3Cl)c2)C1 (stereo not drawn) | i
COc1ccc(CNc2ccc(S(=O)(=O)Nc3nccs3)cc2)c(O)c1 | -6%
CC(=O)Nc1cccc2c1c(Sc1ccc(Cl)cc1)c(C)n2CC(=O)O | 9.9µM* | CHIKV nsP2 cell=-17%;NSP2 full ctr=1%;Furin counterscr=-3%;nsP2 NS23 pep=i;Papain cs=-11%;nsP2pro conf qHTS=-12%;HCV NS3 counter=i
CC(=O)N1C[C@@H](NC(=O)Nc2ccc(F)cc2F)C[C@H]1C(=O)N[C@H](Cc1c[nH]c2ccccc12)C(N)=O | 3%
CN(C)c1cnc2c(O)ccc(C(=O)O)c2c1 | i
O=C(COc1ccccc1CNc1ccc(F)cc1)Nc1ccc(F)cc1 | -1%
O=c1c2ccc(-c3cn[nH]c3)cc2nc2sc(Nc3ccc4c(c3)CCC4)nn12 | i
COc1cccc2c1OCCCN(c1cc(C3CC(O)C3)nc(N)n1)C2 (stereo not drawn) | 2%
Cc1cccc(C(=O)Nc2ccc(N3CCC(CCN4CCOCC4)CC3)c(C(=O)O)c2)c1 | 4.5µM*! | CHIKV nsP2 cell=9%;NSP2 full ctr=-10%;Furin counterscr=3%;nsP2 NS23 pep=-3%;Papain cs=-3%;nsP2pro conf qHTS=22%;HCV NS3 counter=?
CC(=O)OC[C@]12C[C@H](OC(=O)CC(C)C)C(C)=C[C@H]1O[C@@H]1[C@H](O)[C@@H](O)[C@@]2(C)[C@]12CO2 | -7%[10 µM]
CC(=O)O[C@@H]1[C@@H](OC(=O)/C=C/c2ccccc2)[C@H](C)O[C@@H](O[C@H]2[C@@H]3C=CO[C@@H](O[C@@H]4O[C@H](CO)[C@@H](O)[C@H](O)[C@H]4O)[C@@H]3[C@@]3(CO)O[C@@H]23)[C@@H]1OC(C)=O | -10%[10 µM]
O=C(O)c1ccccc1Nc1cc(Cl)ccc1C(=O)O | -17%[10 µM]
C=CCNc1nnc(-c2cccc3ccccc23)o1 | ? | CHIKV nsP2 cell=26%;NSP2 full ctr=23µM*;Furin counterscr=?;nsP2 NS23 pep=?;Papain cs=-4%;nsP2pro conf qHTS=7.1µM*;HCV NS3 counter=?
Cc1cc(C)nc(NC(=S)N2CCN(c3ccc4nsnc4c3)CC2)c1 | 3.2µM* | CHIKV nsP2 cell=16µM*;NSP2 full ctr=7.3µM*;Furin counterscr=-8%;nsP2 NS23 pep=12µM*;Papain cs=-8%;nsP2pro conf qHTS=9µM*;HCV NS3 counter=?
COc1ccccc1-c1ccc2c(n1)CN(Cc1ccccc1C)C(=O)CO2 | 4%[39.2 µM]
CS(=O)(=O)c1ccc(C(=O)OCC(=O)N2CCN(Cc3ccccc3)CC2)cc1[N+](=O)[O-] | -24%
COC(=O)/C=C/C12COC(C)(C)C1C(O)C(OC(C)=O)C1(C)C2CCC2(C)C(c3ccoc3)OC(=O)C3OC321 (stereo not drawn) | ? | CHIKV nsP2 cell=5%[17.6 µM];NSP2 full ctr=-8%[17.3 µM];Furin counterscr=-7%[17.3 µM];nsP2 NS23 pep=-15%[17.2 µM];Papain cs=5%[17.2 µM];nsP2pro conf qHTS=-4%[8.62 µM];HCV NS3 counter=i

Source: PubChem (National Center for Advancing Translational Sciences (NCATS))
